Experimental data published in PubChem BioAssay AID2514 (National Center for Advancing Translational Sciences (NCATS), 2010).
Where “and” joins values, the source holds several entries; their conditions need not be identical. Equal entries are not always repeated. Records with an inconclusive call do not appear. Unmarked numbers belong to inactive results. Calls of active or inactive are those of the source. Calls come from the whole dose curve; as a rule, active = well fitted activation curve with a large enough effect; inconclusive = small, poorly fitted or top-dose-only effect; inactive = no such curve, though single readings can be large or run the other way.

assay: Confirmation Concentration-Response Assay for Enhancers of SMN2 Splice Variant Expression for Probe SAR; conditions: HEK293 SMN2 exon7 splicing luciferase reporter, luminescence; series mostly up to 46.1 µM; activation: at the top concentration
Excerpt: NIH Chemical Genomics Center [NCGC] NIH Molecular Libraries Probe Production centers Network [MLPCN] MLPCN Grant: R03 MH084179-01 Assay Submitter (PI): Elliot Androphy NCGC Assay Overview: Spinal muscular atrophy (SMA) is caused by insufficient levels of the survival motor neuron protein SMN. The SMN locus on chromosome 5q13 contains two inverted copies of SMN called SMN1 and SMN2 which are 99% identical at the amino acid level. SMN1 is a fully functional protein and SMN2 skips exon 7 90% of the time. Skipping of exon 7 produces non-functional protein product. 10% of the SMN2 protein includes exon 7 and is fully functional. In the SMA disease state, mutations in the SMN1 locus are the cause of the disease state. Because only 10% of SMN2 is of the fully functional form, it is not sufficient to overcome the deficiency produced by the loss of the SMN1 product. A therapy that either increase the amount of SMN2 product made or to increase the inclusion of exon 7 has been proposed for the treatment of SMA. We have designed an assay to identify small molecules that can increase the amount of functional SMN2 product by appending a luciferase reporter gene after the native SMN2 gene, such that inclusion of exon 7 in the expressed product places the luciferase sequence in frame, thus generating functional luciferase enzyme.
NCGC Assay Protocol Summary: This screen utilizes a luciferase reporter gene assay, combining the promoter with the major portion of the native SMN2 cDNA (exons 1 -7, intron 8 , exon 8 fused to luciferase) stably expressed in HEK293 cells. Compounds that increase luciferase signal presumably enhance expression of the functional SMN2 splice variant. Passaging media contained DMEM w/ glutamax (+phenol red) 10% FCS, 1x pen/strep, 200 ug/ml hygro, 1x sodium pyruvate. Assay media contained DMEM w/ glutamax (-phenol red) 10% FCS, 1x pen strep, 1x pyruvate Sequence, Parameter, Value, Description (1) Cells, 5 uL, 2000 cells/well, 1536 TC treated White solid bottom plate (2) Time, 10-12 hours, 37C 5% CO2 (3) Compound, 23 nl, MLSMR Library (4) Control Compound, 23 nL, Sodium butyrate st 4.5mM (final) conc (5) Time, 30-36 hours, 37C 5% CO2 (6) Reagent, 3 ul, One Glo (TM) from Promega (7) Time, 5-15 minutes, Room temp (8) Detector, Viewlux: luminescent read, 60 second integration, high speed 2x binning Keywords: Spinal muscular atrophy, SMA, SMN2, high throughput screening, MLSMR, MLPCN, NIH Roadmap, qHTS and NCGC

| Compound | Potency | activation [%] |
| --- | --- | --- |
| NC(=O)C1CCN(c2nc(-c3ccc(Br)cc3)cs2)CC1 | 708 nM (active) and 772 nM (active) | – |
| Cc1noc(C)c1-c1csc(N2CCC(C(N)=O)CC2)n1 | – | 14.3 |
| CS(=O)(=O)c1ccccc1-c1csc(N2CCC(C(N)=O)CC2)n1 | – | -23.8 |
| NC(=O)C1CCN(c2nc(-c3ccccc3C(F)(F)F)cs2)CC1 | – | -39.3 |
| NC(=O)C1CCN(c2nc(-c3ccccc3F)cs2)CC1 | 1.37 µM (active) | – |
| CC(=O)c1ccc(-c2csc(N3CCC(C(N)=O)CC3)n2)cc1 | 7.72 µM (active) | – |
| CN(C)c1ccccc1-c1csc(N2CCC(C(N)=O)CC2)n1 | – | 19 |
| CC(=O)c1cccc(-c2csc(N3CCC(C(N)=O)CC3)n2)c1 | 3.87 µM (active) | – |
| NC(=O)C1CCN(c2nc(-c3ccc4occc(=O)c4c3)cs2)CC1 | 7.72 µM (active) | – |
| NC(=O)C1CCN(c2nc(-c3ccccc3Br)cs2)CC1 | – | -21.4 |
| NC(=O)C1CCN(c2nc(-c3ccc4c(c3)OCCO4)cs2)CC1 | 0.688 µM (active) | – |
| Cn1ccc2cc(-c3csc(N4CCC(C(N)=O)CC4)n3)ccc21 | 4.34 µM (active) | – |
| NC(=O)C1CCN(c2nc(-c3cccc(N)c3)cs2)CC1 | – | -14.3 |
| COc1ccc(-c2csc(N3CCC(C(N)=O)CC3)n2)cc1 | 4.34 µM (active) | – |
| NC(=O)C1CCN(c2nc(-c3ccc(F)cc3)cs2)CC1 | 3.45 µM (active) | – |
| NC(=O)C1CCN(c2nc(-c3ccccc3-c3ccccc3)cs2)CC1 | – | 5 |
| CN(C)c1cccc(-c2csc(N3CCC(C(N)=O)CC3)n2)c1 | 0.688 µM (active) | – |
| NC(=O)C1CCN(c2nc(-c3cccs3)cs2)CC1 | 7.72 µM (active) | – |
| NC(=O)C1CCN(c2nc(-c3ccc4ccccc4c3)cs2)CC1 | 4.87 µM (active) | – |
| Cc1ccc(-c2csc(N3CCC(C(N)=O)CC3)n2)cc1 | 0.772 µM (active) | – |
| CS(=O)(=O)c1cccc(-c2csc(N3CCC(C(N)=O)CC3)n2)c1 | – | 4.76 |
| NC(=O)C1CCN(c2nc(-c3cccnc3)cs2)CC1 | – | 0 |
| NC(=O)C1CCN(c2nc(-c3cc4ccccc4o3)cs2)CC1 | 8.67 µM (active) | – |
